Screening results (PubChem)
MEKK2 WT-MEK5 – raises or lowers MEK5 binding to wildtype human MEKK2 PB1 domain. bead flow cytometry, Alexa488-MEK5 binding to MEKK2 WT; actives lie on both sides. binding response (% of control), % at 10 µM. 290,000 compounds, 1.1% hits; in the data active = binding response below about 67% or above about 130%
MEKK2 mut-MEK5 – signal of MEK5 binding to mutant human MEKK2 PB1 domain; 290,000 compounds, 0.35% hits; percent response, % at 10 µM; bead flow cytometry, Alexa488-MEK5 binding to MEKK2 mutant; in the data active = percent response above about 24%, passing the limit was not always enough
CendR NRP1 mod – alters CendR peptide binding to human NRP-1 | O14786 | FAM-RPARPAR peptide binding to NRP-1, fluorescence polarization | inhibition, % at 25 µM | 360,000 compounds, 0.85% hits | AID 602438;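 active = inhibition or corrected inhibition above about 18%, plus a signal ratio from 0.5 to 1.5, limit read from the data, passing the limit was not always enough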
MEKK3 PB1 HTS – raises or lowers MEK5 binding to the human MEKK3 PB1 domain; Q99759; bead-based flow cytometry, Alexa488-MEK5 binding to MEKK3; actives lie on both sides; 0 = blocked by unlabeled MEK5, 100 = vehicle; binding response (% of control), % at 10 µM; 290,000 compounds, 1.4% hits; AID 1529;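 active = binding response more than 3 SD above or below the average of its plate-row segment, actives on both sides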;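 note: Alexa488 bead fluorescence after subtracting the streptavidin-only scavenger bead signal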
Target sequence (Q99759 whole entry, looked up, the tested form may be a part): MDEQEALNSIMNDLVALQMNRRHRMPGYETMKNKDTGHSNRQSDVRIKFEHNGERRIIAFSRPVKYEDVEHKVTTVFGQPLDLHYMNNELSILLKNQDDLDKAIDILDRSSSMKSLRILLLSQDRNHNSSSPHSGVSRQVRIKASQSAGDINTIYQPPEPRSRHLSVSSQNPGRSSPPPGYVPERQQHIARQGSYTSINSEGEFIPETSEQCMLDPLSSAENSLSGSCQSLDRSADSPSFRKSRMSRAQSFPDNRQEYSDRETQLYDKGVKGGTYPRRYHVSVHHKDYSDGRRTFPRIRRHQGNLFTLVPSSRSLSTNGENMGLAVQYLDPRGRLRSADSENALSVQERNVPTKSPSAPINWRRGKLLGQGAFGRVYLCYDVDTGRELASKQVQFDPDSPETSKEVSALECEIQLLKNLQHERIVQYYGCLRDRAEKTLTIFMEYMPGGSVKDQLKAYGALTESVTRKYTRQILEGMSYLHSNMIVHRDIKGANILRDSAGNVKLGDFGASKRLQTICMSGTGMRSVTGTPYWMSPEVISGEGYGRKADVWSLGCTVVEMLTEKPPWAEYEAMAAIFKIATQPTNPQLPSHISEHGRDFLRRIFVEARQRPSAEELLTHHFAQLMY
SKN-1 block – C. elegans SKN-1 inhibition. 360,000 compounds, 0.49% hits. inhibition, % at 21.8 µM. C. elegans VP596 Pgst-4::GFP/RFP ratio, acrylamide-induced, 24 h. AID 624304;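 active = interference check ratio from 0.5 to 1.5 plus GFP to RFP signal ratio inhibition reaching or exceeding a fixed threshold, cut at about 30% in these data, passing the limit was not always enough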
MEKK2wt confirm – raises or lowers MEK5 binding to wildtype human MEKK2, retest; shares compounds with MEKK3 PB1 HTS; bead flow cytometry, Alexa488-MEK5 binding to MEKK2 WT; actives lie on both sides; binding response (% of control), % at 10 µM; 5,900 compounds, 2.4% hits; in the data active = binding response below about 16% or above about 210%; inactive = in between
MEKK2mut-MEK5 – signal of MEK5 binding to mutant human MEKK2, retest; shares compounds with MEKK3 PB1 HTS; bead flow cytometry, Alexa488-MEK5 binding to MEKK2 mutant; percent response, % at 10 µM; 5,900 compounds, 2% hits; AID 1893; in the data active = percent response mostly above about 71%, no sharp cut-off; inactive = mostly below about 38%;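 note: higher means compound restores mutant binding toward wildtype level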
MEKK3-MEK5 inh – confirmation of inhibitors of MEK5 binding to human MEKK3; 5,900 compounds, 1.8% hits; binding response (% of control), % at 10 µM; bead flow cytometry, Alexa488-MEK5 binding to MEKK3; stronger effect = lower value; shares compounds with MEKK3 PB1 HTS;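 active = binding response below 72% of control, or above a set upper limit, though filed actives all read lower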;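 note: 100% = DMSO only wells and 0% = binding blocked by excess unlabeled MEK5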
* hit, by the source's call; nt = not tested or not shown; [ ] = remark or other dose. Rows were chosen to be rich in hits. Some 3.2% of all compounds tested hit in one or more screens of this group.

SMILES | MEKK2 WT-MEK5 | MEKK2 mut-MEK5 | CendR NRP1 mod | MEKK3 PB1 HTS | SKN-1 block | MEKK2wt confirm | MEKK2mut-MEK5 | MEKK3-MEK5 inh
O=c1oc2cc(Br)ccc2n1Cc1ccccc1 | 102.0 | 2.0 | -3.7 | 98.0 | -0.5 | nt | nt | nt
COCCNCc1cc(C)n(-c2cc(S(=O)(=O)N3CCOCC3)ccc2N2CCCC2)c1C | nt | nt | -1.8 | nt | -2.2 | nt | nt | nt
COc1ccccc1N1CCN(S(=O)(=O)c2ccc(Cl)s2)CC1 | -4.0*[inhibitor] | -39.0 | 2.3 | 0.0*[inhibitor] | 2.9 | 25.0 | -21.0 | 56.0*
O=C(c1cc(-c2ccccn2)nc2ccc(Cl)cc12)N1CCN(CCc2ccccc2)CC1 | -4.0*[inhibitor] | -23.0 | -12.3 | -1.0*[inhibitor] | -0.8 | 97.0 | -2.0 | 97.0
CC1(C)CC(=O)C2=C(C1)OC(N)=C([N+](=O)[O-])C2c1ccc(F)cc1 (stereo not drawn) | 137.0 | 27.0 | 0.9 | 137.0* | 16.4 | 106.0 | 3.0 | 102.0
Cc1ccc(-c2nn(-c3ccccc3)cc2CSC(=N)N)cc1 | 205.0* | 52.0* | 11.6 | 113.0 | 42.8* | 141.0 | 13.0 | 82.0
Nc1c(C(=O)C2CC2)sc2nc(-c3cccs3)cc(C(F)(F)F)c12 | 59.0*[inhibitor] | -1.0 | 133.6 | 95.0 | 10.6 | 85.0 | -7.0 | 101.0
C#CCOCCOCCOCCNc1nc(N2CCN(C(=O)[C@H](Cc3ccc(O)cc3)n3cc([C@@H](N)C(C)CC)nn3)CC2)nc(N2CCN(C(=O)[C@H](Cc3cc4ccccc4[nH]3)n3cc([C@@H](N)C(C)CC)nn3)CC2)n1 (stereo partly drawn) | 208.0* | 59.0* | 7.1 | 111.0 | 5.5 | 194.0 | 65.0 | 108.0
CC(=O)Oc1c2occc2cc2ccc(=O)oc12 | 100.0 | 3.0 | -1.0 | 89.0 | -11.2 | nt | nt | nt
Clc1ccc(-c2nnc(CCc3ccccc3)o2)c(Cl)c1 | 62.0 | -12.0 | 1.2 | 55.0*[inhibitor] | 8.0 | 102.0 | -4.0 | 99.0
CC1CCCC(NC(=O)COC(=O)c2sc3ccccc3c2Cl)C1C (stereo not drawn) | 110.0 | 1.0 | 4.2 | 135.0* | 4.4 | 99.0 | 0.0 | 100.0
CCN(C(=O)COC(=O)c1cc(=O)[nH]c2ccccc12)C1CCS(=O)(=O)C1 (stereo not drawn) | 37.0*[inhibitor] | -14.0 | -6.7 | 37.0*[inhibitor] | 4.9 | 98.0 | 3.0 | 101.0
OCCCn1c(CCNc2nc(-c3ccc(Cl)cc3)cs2)nc2cc(C(F)(F)F)ccc21 | 100.0 | 1.0 | -11.6 | 97.0 | 12.4 | nt | nt | nt
Cc1ccc(S(=O)(=O)NNC(=O)CCC(=O)Nc2ccccc2Cl)cc1 | 105.0 | 7.0 | 5.6 | 102.0 | 10.1 | nt | nt | nt
O=C(C[n+]1ccc(/C=C/c2ccccc2)cc1)c1ccc2c(c1)OCCO2 | 174.0* | 32.0 | -7.9 | 101.0 | -17.4 | 142.0 | 23.0 | 97.0
CCOc1ccc(-n2c(COc3ccccc3)nnc2SCC(N)=O)cc1 | 106.0 | 5.0 | -3.0 | 122.0* | -5.8 | 98.0 | -2.0 | 103.0
Cc1cc(=O)n2nc(N3CCC(C(=O)NCC(C)c4ccccc4)CC3)sc2n1 (stereo not drawn) | 93.0 | -7.0 | 2.1 | 91.0 | -0.2 | nt | nt | nt
CCOC(=O)C(NC(=O)Nc1ccc(F)cc1F)(Oc1ccc(F)cc1)C(F)(F)F (stereo not drawn) | 104.0 | 3.0 | 4.6 | 128.0* | -1.3 | 105.0 | 8.0 | 106.0
CCCN1CCC(=O)N([C@H](CSc2ccc(C)cc2)c2ccccc2)CC1 | 157.0* | 20.0 | 2.1 | 115.0 | -3.6 | 174.0 | 40.0 | 100.0
CN1OC[C@@H]2CN(C(=O)NC3CCCCC3)[C@H](c3ccc(N4CCCCC4)cc3)C[C@@H]21 | nt | nt | 0.9 | nt | 14.2 | nt | nt | nt
CC1=C(C(=O)Nc2ccccc2C)C(c2ccc(C)o2)n2c(s/c(=C/c3ccccc3)c2=O)=N1 (stereo not drawn) | 104.0 | 3.0 | -5.0 | 102.0 | -6.3 | nt | nt | nt
Cc1cc2cc(CNC(=O)c3ccc4c(c3)OCO4)ccc2n1C | -11.0* | -19.0 | 19.6* | 65.0*[inhibitor] | 33.2 | 102.0 | 4.0 | 101.0
COc1ccc(CNC(=O)C(c2ccco2)N(C(=O)c2ccccn2)c2ccccc2)cc1 (stereo not drawn) | 55.0*[inhibitor] | -15.0 | 4.3 | 59.0*[inhibitor] | 4.7 | 96.0 | -4.0 | 98.0
O=S(=O)(/C=C/c1ccccc1)N1CCN(c2ccc(F)cc2)CC1 | 82.0 | -10.0 | -4.1 | 74.0*[inhibitor] | 6.3 | 105.0 | 5.0 | 105.0
O=C(c1ccc(Cl)cc1)c1ccc(CN2C(=O)c3ccccc3C2=O)o1 | 2.0*[inhibitor] | -16.0 | 8.2 | 2.0*[inhibitor] | -3.7 | 103.0 | 4.0 | 106.0
SMILES | MEKK2 WT-MEK5 | MEKK2 mut-MEK5 | CendR NRP1 mod | MEKK3 PB1 HTS | SKN-1 block | MEKK2wt confirm | MEKK2mut-MEK5 | MEKK3-MEK5 inh
COC(=O)C(C(=O)OC)c1ncccc1[N+](=O)[O-] | 102.0 | 12.0 | 5.1 | 100.0 | 10.4 | nt | nt | nt
Cc1nnc(SCC(=O)NC23CC4CC(CC(C4)C2)C3)s1 | 98.0 | -1.0 | -7.4 | 101.0 | 6.4 | nt | nt | nt
CN1CCN(/N=C/c2ccc(N(c3ccccc3)c3ccccc3)cc2)CC1 | 153.0* | 16.0 | 0.4 | 106.0 | 4.5 | 151.0 | 34.0 | 98.0
CCOC(=O)CCC(NC(=O)CCCCCCCCC(=O)NC(CCC(=O)OCC)C(=O)OCC)C(=O)OCC (stereo not drawn) | 110.0 | 1.0 | 4.8 | 107.0 | -1.0 | nt | nt | nt
Cc1ccc(S(=O)(=O)N2CCC(=O)N(C(COCc3cccc(Cl)c3)C(C)C)CC2)cc1 (stereo not drawn) | 103.0 | -2.0 | 5.8 | 88.0 | 2.1 | nt | nt | nt
CSc1ccccc1NC(=O)CN(C)CC(=O)Nc1ccccc1N1CCOCC1 | 88.0 | -15.0 | -10.9 | 99.0 | 0.4 | nt | nt | nt
CC(C)Oc1ccccc1/C=N/n1nnnc1N | nt | nt | -1.7 | nt | 6.4 | nt | nt | nt
COc1ccccc1CN1CCNC(=O)C1CC(=O)N(C)C1CCOCC1 (stereo not drawn) | nt | nt | 2.2 | nt | 10.3 | nt | nt | nt
COc1ccc(S(=O)(=O)N(C)CC(=O)Nc2ccccc2SC)cc1 | 101.0 | -2.0 | 1.9 | 97.0 | 21.0 | nt | nt | nt
CCc1cc(C(=O)NCC(c2ccco2)N2CCCCC2)sc1C (stereo not drawn) | nt | nt | -9.9 | nt | 7.3 | nt | nt | nt
O=C(O)CC(C(=O)O)N1C(=O)/C(=C/C=C/c2ccco2)SC1=S (stereo not drawn) | 81.0 | -24.0 | -131.1 | 81.0 | 10.2 | nt | nt | nt
Cc1cnn(C(=O)c2cc(-c3ccccn3)nc3ccc(Cl)cc23)c1 | 97.0 | 0.0 | -4.8 | 101.0 | -1.8 | nt | nt | nt
O=C(CSc1ncn[nH]1)Nc1ncc(C(F)(F)F)cc1Cl | 98.0 | -2.0 | -7.8 | 103.0 | -0.4 | nt | nt | nt
Cc1ccc(S(=O)(=O)Oc2cccc(/C=N/Nc3ccc(C(=O)O)cc3)c2)cc1 | 128.0 | 28.0 | -8.2 | 132.0* | -1.7 | 105.0 | 7.0 | 104.0
CCOC(=O)c1ccc(NC(=S)Nc2ccc(C)cc2)cc1 | 98.0 | 1.0 | 12.6 | 104.0 | -7.0 | nt | nt | nt
CCCN1C(=O)/C(=C\C=C2/Sc3ccccc3N2CCO)SC1=S | 33.0*[inhibitor] | -17.0 | -46.0 | 68.0*[inhibitor] | 52.7 | 90.0 | -8.0 | 96.0
COC(=O)[C@@]1(Cc2ccc(F)cc2)[C@H]2c3cc(C(=O)N(C)C)n(Cc4ccc(C)c(F)c4F)c3C[C@H]2CN1C(=O)c1ccccc1 | nt | nt | -0.8 | nt | 3.5 | nt | nt | nt
Cc1sc(N/N=C/c2ccco2)nc1-c1ccccc1 | 98.0 | -1.0 | 2.7 | 131.0* | 4.5 | 106.0 | 5.0 | 103.0
CC(NC(=O)Nc1ccc(Cl)c(Cl)c1)C(c1ccccc1)N1CCOCC1 (stereo not drawn) | 110.0 | 0.0 | 23.5 | 139.0* | -16.6 | 110.0 | 0.0 | 104.0
